Results as given in PubChem BioAssay (NCATS).
Where “and” joins values, the source holds several entries; their conditions need not be identical. Equal entries are not always repeated. Records with an inconclusive call do not appear. The source holds several records for some structures; these can differ, active in one and inactive in another. Calls of active or inactive are those of the source. Unless noted, calls follow the shape of the dose curve; as a rule, active = well fitted curve in the direction sought with a large enough effect; inconclusive = small, poorly fitted or top-dose-only effect, or another doubt; inactive = no such curve, though single readings can be large; an effect the other way counts as inactive or inconclusive.

Tests used:
[1] = molecular target: Arylsulfatase A (Homo sapiens) (UniProt P15289); test: qHTS screen for enhancers of Arylsulfatase A (ASA1): LOPAC Validation Assay (AID 720538); also: potency is read from the fitted curve at half-maximal effect
How it was run: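 First, ASA-I179S fibroblasts from an MLD patient adhered for 6 hrs. Next, compounds were added for 48h. Then pNCS substrate (0.5mM final) with lysis buffer reacted 14h at room temperature before NaOH stop and fluorescence measurement.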

[2] = qHTS for compounds that reverse cellular toxicity of Amyloid beta (A-beta) peptide in yeast: LOPAC Validation Assay (AID 720559)
How it was run: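 Activity is expressed relative to DMSO and an equimolar ferric chloride/clioquinol mix. Compounds were pinned into medium with A-beta-expressing yeast, grown 48 hr at 30 C, then read by absorbance at 600 nm.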

[3] = qHTS for Activators of Parkin Expression: LOPAC Validation Assay (NLuc Reporter) (AID 720572)
How it was run: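 Neuronal cells with a Parkin promoter-driven FLuc/NLuc coincidence reporter were treated 24 h at 37 C in 7-point dose response (LOPAC). NLuc luminescence read after FLuc; signals normalized to DMSO and positive control (100%).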

[4] = qHTS for Activators of Parkin Expression: LOPAC Validation Assay (FLuc Reporter) (AID 720573)
How it was run: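 A neuronal cell line harbouring FLuc and NLuc reporters behind the Parkin promoter was exposed to compounds for 24 h. Firefly luciferase signal, measured after 10 min with detection reagent, was scaled to DMSO and positive-control wells.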

[5] = qHTS for small molecule inhibitors of Yes1 kinase: Counter Assay (AID 686950);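 also: no kinase present so only ADP-Glo detection of a fixed ADP amount is tested; luminescence from ADP-Glo reporting ADP in a fixed ATP and ADP mixture; series mostly up to about 77 µM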
How it was run: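 Enzyme-free detection counter-screen: compounds preincubated 20 min in buffer, then 0.08 mM ATP plus 0.02 mM ADP added for 60 min at room temperature; ADP-Glo luminescence. Buffer 50 mM Tris pH 7.5, 10 mM MgCl2, 150 mM NaCl; normalized to ATP+ADP and ATP-only controls.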

[6] = qHTS assay for small molecule agonists of the antioxidant response element (ARE) signaling pathway measured by Nrf2-dependant transcriptional activity (AID 720636; active = well fitted curve in the direction sought with a large enough effect in the repeat runs; an effect the other way counts as inactive or inconclusive)
How it was run: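 ARE-luc HepG2 cells carrying an Nrf2-responsive luciferase reporter were plated in medium with 1% dialyzed FBS, left 6 hr at 37 C to attach, then exposed to compound for 16 hr. Luciferase luminescence was read after ONE-Glo addition.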

[7] = qHTS for Inhibitors of Ubiquitin-specific Protease USP2a Using CHOP2 as the Reporter: Cytotox Assay (AID 652170);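 also: HCT116 human colon cancer cells at 600 per well; series mostly up to about 46 µM; nearly all actives have a fitted effect of over 70% in size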
From the text: Homeostasis of cellular proteins is maintained through a combination of synthesis and degradation. The pathway that accounts for the majority of protein degradation is the ubiquitin-proteasomal pathway. Ubiquitin (Ub) is highly conserved in all cells and the generation of a multi-Ub chain typically targets proteins for degradation by the proteasome. However, ubiquitination is highly reversible and dynamic. Deubiquitination, the reverse process, is catalyzed through the action of enzymes referred to as isopeptidases or deubiquitinating enzymes (DUBs). This group of enzymes is collectively responsible for maintaining adequate pools of free ubiquitin and regulating the ubiquitination status of cellular proteins. The class of DUBs referred to as the ubiquitin-specific proteases (USP) family functions endoproteolytically to cleave Ub chains from a wide range of protein substrates. […] This assays monitors cell proliferation by quantitating the amount of ATP present by luciferase, which in the presence of ATP converts pro-luciferin into the luminescent luciferin product. A compound that inhibits cell proliferation would result in a decrease in luminescence. […]
5 uL of HCT116 (600 cells/well) were plated into a 1536 well plate and then incubated for 6 hr at 37 deg C, 5% CO2. […] Then, 3 uL of Cell Titer Glo is added, the plate is left at RT for 10 min, before luminescence is detected using the ViewLux.

[8] = molecular target: Ubiquitin carboxyl-terminal hydrolase 2 (Homo sapiens) (UniProt O75604); test: qHTS for Inhibitors of Ubiquitin-specific Protease USP2a Using CHOP2 as the Reporter: K484 Substrate (AID 652173);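 also: cleavage of internally quenched K48 di-ubiquitin substrate measured as rising fluorescence over time; nearly all actives have a fitted effect of over 70% in size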
From the text: Homeostasis of cellular proteins is maintained through a combination of synthesis and degradation. The pathway that accounts for the majority of protein degradation is the ubiquitin-proteasomal pathway. Ubiquitin (Ub) is highly conserved in all cells and the generation of a multi-Ub chain typically targets proteins for degradation by the proteasome. However, ubiquitination is highly reversible and dynamic. Deubiquitination, the reverse process, is catalyzed through the action of enzymes referred to as isopeptidases or deubiquitinating enzymes (DUBs). This group of enzymes is collectively responsible for maintaining adequate pools of free ubiquitin and regulating the ubiquitination status of cellular proteins. The class of DUBs referred to as the ubiquitin-specific proteases (USP) family functions endoproteolytically to cleave Ub chains from a wide range of protein substrates. […] Confirmed qHTS active compounds were tested in orthogonal USP2 assays utilizing a di-ubiquitin substrate labeled with a quencher on one ubiquitin and a fluorescent compound on the other, i.e. the substrate has internally quenched fluorescence or IQF (Lifesensors). In the presence of active USP2, the diubiquitin (DiUb) is cleaved and the fluorescence at 598 nm increases. […] Upon inhibition of USP2, the fluorescence signal from cleaved substrate increases less over time than in the absence of an inhibitor. […]

[9] = qHTS assay for small molecule antagonists of the retinoid-related orphan receptor gamma (ROR-gamma) signaling pathway - cell viability counter screen (AID 720652; active = well fitted curve in the direction sought with a large enough effect in the repeat runs; an effect the other way counts as inactive or inconclusive;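 also: CHO reporter cells with doxycycline-induced ROR-gamma expression; series mostly up to about 92 µM; compound exposure lasted 16 hr before ATP read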)
How it was run: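 CHO cells carrying TET-inducible ROR and RORE-luciferase reporter, plated 5 hr, then dosed with compound plus doxycycline. After 16 hr at 37 C, viability read as intracellular ATP by CellTiter-Glo luminescence.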

[10] = molecular target: Tyrosine-protein kinase Yes (Homo sapiens) (UniProt P07947); test: qHTS for small molecule inhibitors of Yes1 kinase: Primary Screen (AID 686947); also: nearly all actives have a fitted effect of over 60% in size
How it was run: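 Yes1 (4 nM) preincubated 20 min with compound, then 60 min room-temperature reaction with 0.1 mM ATP and 0.3 mg/mL poly(E4Y) in pH 7.5 Tris, 10 mM MgCl2. ADP measured by ADP-Glo luminescence, normalised to enzyme/no-enzyme controls.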

Measured: Potency

Tyrosine-protein kinase Yes (Homo sapiens), sequence (P07947 whole entry, looked up): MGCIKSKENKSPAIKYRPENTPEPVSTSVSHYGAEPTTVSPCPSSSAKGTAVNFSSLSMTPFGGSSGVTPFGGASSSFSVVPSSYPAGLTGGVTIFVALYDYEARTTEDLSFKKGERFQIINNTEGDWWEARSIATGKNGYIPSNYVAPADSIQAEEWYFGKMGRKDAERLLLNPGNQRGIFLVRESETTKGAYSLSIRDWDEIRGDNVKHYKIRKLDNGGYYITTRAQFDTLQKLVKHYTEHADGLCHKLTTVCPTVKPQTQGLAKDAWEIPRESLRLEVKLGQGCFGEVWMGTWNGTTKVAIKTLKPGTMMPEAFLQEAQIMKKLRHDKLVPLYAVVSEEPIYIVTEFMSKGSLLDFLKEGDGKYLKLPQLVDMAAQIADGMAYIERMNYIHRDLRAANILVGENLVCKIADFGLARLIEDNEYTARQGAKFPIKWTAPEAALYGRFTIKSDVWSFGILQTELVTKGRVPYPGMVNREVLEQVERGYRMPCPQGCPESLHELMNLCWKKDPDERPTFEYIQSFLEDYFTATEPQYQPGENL
Arylsulfatase A (Homo sapiens), sequence (P15289 whole entry, looked up): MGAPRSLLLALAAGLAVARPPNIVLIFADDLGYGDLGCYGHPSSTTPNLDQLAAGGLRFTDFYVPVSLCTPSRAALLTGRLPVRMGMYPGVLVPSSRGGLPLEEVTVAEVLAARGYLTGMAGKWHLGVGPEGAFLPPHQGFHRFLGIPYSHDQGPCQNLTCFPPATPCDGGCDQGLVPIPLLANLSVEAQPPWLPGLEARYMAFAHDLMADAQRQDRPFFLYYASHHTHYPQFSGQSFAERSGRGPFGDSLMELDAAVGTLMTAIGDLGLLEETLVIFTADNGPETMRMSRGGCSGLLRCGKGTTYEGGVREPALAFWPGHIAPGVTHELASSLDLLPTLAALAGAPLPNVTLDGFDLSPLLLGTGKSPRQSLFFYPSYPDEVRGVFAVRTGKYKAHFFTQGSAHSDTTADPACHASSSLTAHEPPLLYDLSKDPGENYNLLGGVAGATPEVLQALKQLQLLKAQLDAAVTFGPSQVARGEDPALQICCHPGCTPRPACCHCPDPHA
Ubiquitin carboxyl-terminal hydrolase 2 (Homo sapiens), sequence (O75604 whole entry, looked up): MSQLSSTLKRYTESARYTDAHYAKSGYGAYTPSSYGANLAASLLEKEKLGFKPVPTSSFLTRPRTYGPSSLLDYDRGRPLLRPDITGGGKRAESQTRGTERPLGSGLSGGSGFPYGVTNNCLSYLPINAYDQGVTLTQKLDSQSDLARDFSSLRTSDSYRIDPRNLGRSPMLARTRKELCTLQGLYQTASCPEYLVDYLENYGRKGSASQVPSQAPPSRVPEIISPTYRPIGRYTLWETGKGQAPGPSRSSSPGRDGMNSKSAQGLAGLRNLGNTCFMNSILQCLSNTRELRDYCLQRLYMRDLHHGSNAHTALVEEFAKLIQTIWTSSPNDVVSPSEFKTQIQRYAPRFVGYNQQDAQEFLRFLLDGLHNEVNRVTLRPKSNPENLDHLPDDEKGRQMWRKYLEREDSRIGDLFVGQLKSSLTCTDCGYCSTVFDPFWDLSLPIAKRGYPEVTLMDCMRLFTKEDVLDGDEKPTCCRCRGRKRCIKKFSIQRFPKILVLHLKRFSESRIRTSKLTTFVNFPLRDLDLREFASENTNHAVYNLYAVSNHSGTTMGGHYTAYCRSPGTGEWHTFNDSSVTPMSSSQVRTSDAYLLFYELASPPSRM

C=Cc1c(C)c2cc3[nH]c(cc4nc(cc5nc(cc1[nH]2)C(C)=C5CCC(=O)O)C(CCC(=O)O)=C4C)c(C)c3C=C
inactive: [1] | [2] | [3] | [4]

OCCN1CCN(CCCN2c3ccccc3Sc3ccc(Cl)cc32)CC1
inactive: [1] | [2] | [3] | [4]

CCN(CC)CCCC(C)Nc1c2ccc(Cl)cc2nc2ccc(OC)cc12 (stereo not drawn)
inactive: [1] | [2] | [3] | [4]

CC(=O)OCC(=O)[C@@]1(O)CC[C@H]2[C@@H]3CCC4=CC(=O)CC[C@]4(C)[C@H]3C(=O)C[C@@]21C
inactive: [1] | [2] | [3] | [4]

NC(N)=NCCC[C@H](N)C(=O)O
inactive: [1] | [2] | [3] | [4]

CC(CN(C)C)CN1c2ccccc2CCc2ccccc21 (stereo not drawn)
inactive: [1] | [2] | [3] | [4]

CC(C)(C)c1onc(OCP(=O)(O)O)c1CC(N)C(=O)O (stereo not drawn)
inactive: [2] | [3] | [4]
inactive and 4.26 µM (active): [1]

CCCCCCCCCCCCCCCC(=O)NCCO
inactive: [1] | [2] | [3] | [4]

CC1=C(/C=C/C(C)=C/C=C/C(C)=C/C(=O)O)C(C)(C)CCC1
inactive: [1] | [2] | [3]

CCN(CC)CCNC(=O)c1c(C)[nH]c(/C=C2\C(=O)Nc3ccc(F)cc32)c1C
inactive: [5]

CC(CN1c2ccccc2Sc2ccccc21)N(C)C (stereo not drawn)
inactive: [1] | [2] | [3] | [4] | [6]

CC(C)(C(=O)O)c1ccc(C(O)CCCN2CCC(C(O)(c3ccccc3)c3ccccc3)CC2)cc1 (stereo not drawn)
inactive: [1] | [2] | [3] | [4]

OCc1cc(C(O)CNCCCCCCOCCCCc2ccccc2)ccc1O (stereo not drawn)
inactive: [1] | [2] | [3] | [4]

CC(C)C(=O)c1c(C(C)C)nn2ccccc12
inactive: [1] | [2] | [3] | [4]

C[C@](N)(Cc1ccc(O)cc1)C(=O)O
inactive: [1]

Nc1ccc(S(=O)(=O)Nc2nccs2)cc1
inactive: [7] | [8] | [6] | [9]

O=C1Nc2ccc(Cl)cc2[C@@](C#CC2CC2)(C(F)(F)F)O1
inactive: [10] | [5]

CCCn1cnc2c1c(=O)n(CCCCC(C)=O)c(=O)n2C
inactive: [1] | [2] | [3] | [4]

CC(=O)O[C@@]12CO[C@@H]1C[C@H](O)[C@@]1(C)C(=O)[C@H](O)C3=C(C)[C@@H](OC(=O)[C@H](O)[C@@H](NC(=O)OC(C)(C)C)c4ccccc4)C[C@@](O)([C@@H](OC(=O)c4ccccc4)[C@H]21)C3(C)C
inactive: [10] | [5]

C[C@]12C[C@H](O)[C@H]3[C@@H](CCC4=CC(=O)CC[C@@]43C)[C@@H]1CC[C@@H]2C(=O)CO
inactive: [1] | [2] | [3] | [4] | [6] | [9]

Oc1cn2c(n1)Nc1ccc(Cl)c(Cl)c1C2
inactive: [10] | [5]

Nc1cc(=O)[nH]c(N)n1
inactive: [1] | [2] | [3] | [4]

CC1=C(CC(=O)O)c2cc(F)ccc2/C1=C\c1ccc(S(C)=O)cc1 (stereo not drawn)
inactive: [1] | [2] | [3] | [4]

N=c1c[n+](N2CCOCC2)[n-]o1
inactive: [1] | [2] | [3] | [4]

NC(=O)c1ncn([C@@H]2O[C@H](CO)[C@@H](O)[C@H]2O)c1N
inactive: [10] | [5]

CNCCCC1c2ccccc2C=Cc2ccccc21
inactive: [1] | [2] | [3] | [4]

CN(C)CCOC(C)(c1ccccc1)c1ccccn1 (stereo not drawn)
inactive: [1]
